Source: PubChem BioAssay AID1963321 (National Center for Advancing Translational Sciences (NCATS), 2024)
Results filed as inconclusive are left out. Activity calls are given as the source filed them. The call rests on the fitted dose curve.

What follows are molecules tested against cAMP-dependent protein kinase catalytic subunit alpha (Homo sapiens) (UniProt P17612) (assay: Protein Kinase A (PKA-HiBiT) enzymatic inhibition screen - Functional assay). Details: luminescence; series mostly up to 57.5 µM.
Text: National Center for Advancing Translational Sciences (NCATS),
National Institute of Health (NIH), Maryland
Discovery and optimization of novel protein-binding ligands underlies many of the methods and applications of biology, drug discovery, clinical diagnostics, and environmental toxicology. Assays for detecting the interaction of, for example, a molecule with a macromolecular target also referred to here as the target of interest (TOI) is dependent on a compatible output technology. Depending on the nature and knowledge surrounding the TOI, whether a receptor, enzyme, regulatory subunit or scaffold, or a sequence-defined nucleic acid folded into a complex tertiary structure, assay strategies can vary widely.
Here we exploit ligand-biased changes in the structural dynamics of the target protein to control reporter alpha complementation allowing a non-competitive, non-functional, non-separation measure of ligand-target interaction.
Using a chemical library of >1,200 compounds enriched for scaffolds known to be associated with the inhibition of firefly luciferase (FLuc) activity (PubChem AIDs 2309) we first illustrate and compare the Structural Dynamics Response (SDR) assay vs. the standard functional FLuc enzyme assay (2). Secondly, we show the specificity and sensitivity of the SDR for the Abelson tyrosine kinase (ABL1) compared to the serine/threonine protein kinase A, using an enriched chemical library of 128 compounds selected, in part, for activity annotated with ABL1 kinase activity using the Pharos database (3).
(1) A. S. Dixon et al., NanoLuc Complementation Reporter Optimized for Accurate Measurement of Protein Interactions in Cells. ACS Chem Biol 11, 400-408 (2016).
Chemistry & Biology, 19, 1060 - 1072 (2012).
(3) K. J. Kelleher et al., Pharos 2023: an integrated resource for the understudied human proteome. Nucleic Acids Res 51, D1405-D1416 (2023).
PROTOCOL TABLE (as described by Inglese J, Shamu CE and Guy RK. 2007)
SEQUENCE No. (e.g., 1, 2, 3, etc.); […] (e.g., C. elegans, Compounds, Incubation, Read, etc.); VALUE and DESCRIPTION.
1. Reagent. Dispense 4 uL PKA-N-HiBiT enzyme per well at a final enzyme concentration of 10 nM in buffer with 87.5 uM ATP (functional assay) into columns 2-48 of four replicate Greiner 1536-well white,solid bottom high base, medium plates per assay. Dispense respective buffer without enzyme at 4 uL/well in column 1 of assay plates using BioRaptr 2.
2. Compounds. Library compounds added at 23 nL/well by pin transfer. DMSO neutral control and H-89 positive control added at 25 nL/well, transfer by Mosquito dispenser.
3. Incubation. Incubate enzyme and compounds at room temperature for 30 min, protect from light.
4. Reagent. (Functional assay) Transfer 25 nL of kemptide peptide substrate to each well of four replicate kinase assay plates with Mosquito dispenser.
5. Incubation. (Functional assay) Kinase Enzyme incubated with peptide substrate for 3 h at room temperature, protected from light.
6. Reagent. (Functional assay) Add 4 uL/well of Kinase-Glo Plus reagent (Promega) to kinase activity assay plates.
7. Detector. (Functional assay) Luminescence measured using CCD-based camera (ViewLux) with settings as follows: Exposure, 1 sec; Gain, High; Speed, Slow; Binning, 2X.
Inglese J, Shamu CE and Guy RK, Reporting data from high throughput screening of small molecule libraries, Nature Chemical Biology, 2007, 3(8): 438-441. doi.org/10.1038/nchembio0807-438.

Potency, inactive:
Cc1nc(NC(=O)N2CCC[C@H]2C(N)=O)sc1-c1ccnc(C(C)(C)C(F)(F)F)c1
Cc1cc(O)c2c(c1)C(=O)c1cc(O)cc(O)c1C2=O
Nc1nc(NCCNc2ncc(-n3ccnc3)c(-c3ccc(Cl)cc3Cl)n2)ccc1[N+](=O)[O-]
Cc1ccc(NC(=O)N2CCN(c3nc(N)nc4sc(-c5cccnc5)nc34)CC2)cc1
O=S(=O)(/N=C/c1c(O)ccc2ccccc12)c1cccs1
COc1ccc(CNC(=O)Nc2ncc([N+](=O)[O-])s2)cc1
O=C1C(c2c(O)[nH]c3ccccc23)=Nc2ccccc21
Cc1[nH]nc2ncc(C(=O)N3CCC[C@H]3c3ccc(Cl)cc3)cc12
Cc1ccc(NC(=O)c2ccc(CN3CCN(C)CC3)cc2)cc1Nc1nc(-c2cccnc2)cs1
C=CC(=O)Nc1cccc(Oc2nc(Nc3ccc(N4CCN(C)CC4)cc3OC)ncc2Cl)c1
CCN1CCN(Cc2ccc(NC(=O)c3ccc(C)c(NC(=O)c4cncc(-c5cccs5)c4)c3)cc2C(F)(F)F)CC1
CN1CCN(CCCNc2ncc(Cl)c(-c3cc4c(C(=O)NC5CC5)cccc4s3)n2)CC1
NC1CCC(Nc2nc(Nc3ccc(C(=O)N4CCCCC4)cc3)c3ncn(-c4cccc(F)c4)c3n2)CC1 (stereo not given)
FC(F)(F)c1ccc(/C=C/c2nc(COc3ccc(CCCCn4ccnn4)cc3)co2)cc1
CCn1c(=O)c(-c2ccc(Cl)cc2Cl)cc2cnc(Nc3ccc(N4CCNCC4)c(F)c3)nc21
COc1cc2ncnc(Nc3ccc(F)c(Cl)c3)c2cc1OCCCN1CCOCC1
COc1cc2nccc(Oc3ccc(NC(=O)Nc4ccc(F)cc4F)c(F)c3)c2cc1OC
CC(C)(C)n1nc(-c2cccc3ccccc23)c2c(N)ncnc21
Cc1cn(-c2cc(F)cc(NC(=O)c3ccc(C)c(Nc4nccc(-c5cccnc5)n4)c3)c2)cn1
Cc1cc(F)ccc1-c1nc(NC(CO)CO)nc2c1ccc(=O)n2-c1c(F)cccc1F
CCNC(=O)Nc1ccc(-c2nc3c(c(N4CCOC[C@@H]4C)n2)CCN(c2ncccn2)C3)cc1
Cc1cc(NC(=O)c2ccc(C)c(Nc3nccc(-c4cccnc4)n3)c2)cc(-n2cnc(C)c2)c1
CNC(=O)c1ccccc1Sc1ccc2c(/C=C/c3ccccn3)n[nH]c2c1
Nc1ncc(-c2cnn(CCO)c2)c2scc(-c3ccc(NC(=O)Nc4cccc(F)c4)cc3)c12
Cc1ccc(C(=O)Nc2ccc(CN3CCN(C)CC3)c(C(F)(F)F)c2)cc1C#Cc1cnc2[nH]ncc2c1
Cc1[nH]c2ccccc2c1C1=C(NCCc2ccc(F)cc2)C(=O)N(C)C1=O
Cn1cc(-c2cc3c(N4CCN(c5ncc([C@@](C)(N)c6ccc(F)cc6)cn5)CC4)ncnn3c2)cn1
COc1cc(N2CCN(C)CC2)ccc1Nc1nc(N)c(C(=O)c2c(Cl)cccc2Cl)s1
C[C@@H]1CN(CC(=O)Nc2ccc3c(c2)Cc2cccc(-c4cc(=O)cc(N5CCOCC5)o4)c2S3)C[C@H](C)O1
NC(=O)c1cccc(-c2cc(Nc3ccc(OC(F)(F)F)cc3)ncn2)c1
O=C(O)C1(Cc2cccc(Nc3nccs3)n2)CCC(Oc2cccc(Cl)c2F)CC1 (stereo not given)
CNc1ncc2cc(-c3cc(NC(=O)NCCC(C)(C)C)c(F)cc3C)c(C)nc2n1
c1ccc(-c2oc3ncnc(NC[C@@H]4CCCO4)c3c2-c2ccccc2)cc1
CCN1CCN(Cc2ccc(NC(=O)Nc3ccc(Oc4cc(NC)ncn4)cc3)cc2C(F)(F)F)CC1
CC(C)(NS(=O)(=O)c1ccc2c(Cl)cnc(N=C(N)N)c2c1)C(=O)O
Cc1ncc(NC(=O)c2ccc(CN3CCN(C)CC3)c(C(F)(F)F)c2)cc1Nc1nccc(-c2cccnc2)n1
C#Cc1cccc(Nc2ncnc3cc4c(cc23)OCCOCCOCCO4)c1
O=C1CCC(N2C(=O)c3ccccc3C2=O)C(=O)N1 (stereo not given)
O=c1cc(N2CCOCC2)nc2c3ccccc3ccn12
Cc1nc2ccc(-n3ncc(C(=O)c4cc5ccccc5[nH]4)c3N)cc2[nH]1
